# Experimental data from paper PMC7862700, “An all-to-all approach to the identification of sequence-specific readers for epigenetic DNA modifications on cytosine”.
# Experiments:
# Assay in all cases: DAPPL (digital affinity profiling via proximity ligation, sequencing); 10 mM Tris-HCl pH 7.5, 50 mM NaCl, 1 mM DTT, 4% glycerol, room temperature, 30 min; GST-TFs on glutathione beads, 16-mer random dsDNA library, 0.1% formaldehyde crosslink after washing; high values mean tight binding
# Conditions in all cases: protein: recombinant; tags: N-terminal GST; dsDNA, one strand shown
# ETV2 = molecular target: T1, ETV2 (Homo sapiens, UniProt O00321 1-342)
# T1 sequence: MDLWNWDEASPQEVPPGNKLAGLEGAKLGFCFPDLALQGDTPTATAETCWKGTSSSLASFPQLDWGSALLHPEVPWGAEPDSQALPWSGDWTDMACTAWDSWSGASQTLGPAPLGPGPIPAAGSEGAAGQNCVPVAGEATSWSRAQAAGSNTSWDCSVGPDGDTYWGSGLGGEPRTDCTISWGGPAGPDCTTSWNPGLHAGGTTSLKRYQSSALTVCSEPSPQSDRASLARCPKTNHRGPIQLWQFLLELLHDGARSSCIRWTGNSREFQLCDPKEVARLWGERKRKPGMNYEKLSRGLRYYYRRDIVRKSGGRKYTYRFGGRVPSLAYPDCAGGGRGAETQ
# In short: (§1)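 Yeast served to express human transcription factors as GST fusions, which were then captured on glutathione beads and labelled with DNA barcodes. Pooled with a tag-only sample, they were incubated with 200 nmole of a 16-mer random double-stranded DNA library for 30 min at room temperature in Tris/NaCl/DTT/glycerol buffer, washed, crosslinked with 0.1% formaldehyde, ligated by proximity, amplified by PCR and sequenced. Dividing each hexamer's read frequency for a factor by its frequency for the tag-only sample gives the binding signal.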
# ELF3 = molecular target: T2, ELF3 (Homo sapiens, UniProt P78545 1-371)
# T2 sequence: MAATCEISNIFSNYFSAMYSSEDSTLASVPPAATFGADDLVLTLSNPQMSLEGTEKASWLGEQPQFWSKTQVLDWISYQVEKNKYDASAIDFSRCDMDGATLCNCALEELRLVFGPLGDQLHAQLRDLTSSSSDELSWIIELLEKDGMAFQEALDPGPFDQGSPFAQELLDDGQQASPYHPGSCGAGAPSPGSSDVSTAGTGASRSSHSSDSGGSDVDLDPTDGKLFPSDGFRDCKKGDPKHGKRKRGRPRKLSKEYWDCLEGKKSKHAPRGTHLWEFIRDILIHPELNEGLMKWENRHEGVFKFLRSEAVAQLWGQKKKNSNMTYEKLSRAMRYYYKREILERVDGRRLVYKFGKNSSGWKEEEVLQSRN
# In short: as §1
# ETV1 = ETV1 (Homo sapiens, UniProt P50549 1-477)
# In short: as §1
# ERF = molecular target: T3, ERF (Homo sapiens, UniProt P50548 1-548)
# T3 sequence: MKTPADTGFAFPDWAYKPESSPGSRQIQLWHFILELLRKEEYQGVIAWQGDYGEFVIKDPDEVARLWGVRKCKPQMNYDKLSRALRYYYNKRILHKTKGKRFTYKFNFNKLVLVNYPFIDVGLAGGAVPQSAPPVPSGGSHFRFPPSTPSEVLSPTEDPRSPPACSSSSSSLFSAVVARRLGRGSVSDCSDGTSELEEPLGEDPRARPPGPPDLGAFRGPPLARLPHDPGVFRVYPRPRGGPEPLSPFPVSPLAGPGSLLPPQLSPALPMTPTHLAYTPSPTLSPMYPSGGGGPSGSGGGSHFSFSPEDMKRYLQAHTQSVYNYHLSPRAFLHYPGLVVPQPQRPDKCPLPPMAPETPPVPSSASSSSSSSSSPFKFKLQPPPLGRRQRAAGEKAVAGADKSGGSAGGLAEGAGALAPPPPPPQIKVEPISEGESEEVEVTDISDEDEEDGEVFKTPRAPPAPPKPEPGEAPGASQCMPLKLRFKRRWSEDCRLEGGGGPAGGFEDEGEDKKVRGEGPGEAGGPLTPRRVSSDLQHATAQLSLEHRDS
# In short: as §1
# ETV3L = molecular target: T4, ETV3L (Homo sapiens, UniProt Q6ZN32 1-361)
# T4 sequence: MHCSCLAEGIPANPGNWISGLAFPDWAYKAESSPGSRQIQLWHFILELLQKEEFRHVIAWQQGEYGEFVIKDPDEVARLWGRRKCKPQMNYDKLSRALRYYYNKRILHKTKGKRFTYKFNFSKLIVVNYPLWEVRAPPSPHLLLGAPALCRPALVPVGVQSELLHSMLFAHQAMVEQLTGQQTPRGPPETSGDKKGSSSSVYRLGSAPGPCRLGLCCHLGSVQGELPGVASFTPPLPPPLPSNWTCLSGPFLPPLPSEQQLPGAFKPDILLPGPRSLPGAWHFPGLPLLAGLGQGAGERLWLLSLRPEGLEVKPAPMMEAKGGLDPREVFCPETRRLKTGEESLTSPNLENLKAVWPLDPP
# In short: as §1
# ETS2 = molecular target: T5, ETS2 (Homo sapiens, UniProt P15036 1-469)
# T5 sequence: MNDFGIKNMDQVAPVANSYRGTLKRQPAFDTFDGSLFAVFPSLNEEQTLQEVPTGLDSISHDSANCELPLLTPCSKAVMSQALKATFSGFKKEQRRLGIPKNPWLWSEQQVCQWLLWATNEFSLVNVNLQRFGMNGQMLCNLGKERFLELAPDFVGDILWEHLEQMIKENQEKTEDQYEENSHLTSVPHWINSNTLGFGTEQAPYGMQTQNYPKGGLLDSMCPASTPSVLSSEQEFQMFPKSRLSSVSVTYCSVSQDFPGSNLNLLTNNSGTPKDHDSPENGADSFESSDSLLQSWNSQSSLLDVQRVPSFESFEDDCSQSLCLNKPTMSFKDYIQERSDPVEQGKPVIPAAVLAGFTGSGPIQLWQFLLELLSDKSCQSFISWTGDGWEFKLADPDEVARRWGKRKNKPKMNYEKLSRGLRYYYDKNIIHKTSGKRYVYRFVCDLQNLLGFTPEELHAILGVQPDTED
# In short: as §1
# SPDEF = molecular target: T6, SPDEF (Homo sapiens, UniProt O95238 1-335)
# T6 sequence: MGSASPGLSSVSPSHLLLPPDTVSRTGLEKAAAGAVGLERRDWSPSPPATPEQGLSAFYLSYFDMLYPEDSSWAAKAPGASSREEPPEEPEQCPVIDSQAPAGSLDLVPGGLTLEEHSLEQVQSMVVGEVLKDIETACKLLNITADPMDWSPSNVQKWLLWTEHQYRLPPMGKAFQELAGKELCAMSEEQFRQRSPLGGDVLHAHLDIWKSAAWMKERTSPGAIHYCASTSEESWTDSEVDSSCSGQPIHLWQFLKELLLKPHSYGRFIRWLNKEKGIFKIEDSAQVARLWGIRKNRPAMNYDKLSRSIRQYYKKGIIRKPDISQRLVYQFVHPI
# In short: as §1
# ETV7 = molecular target: T7, ETV7 (Homo sapiens, UniProt Q9Y603 1-341)
# T7 sequence: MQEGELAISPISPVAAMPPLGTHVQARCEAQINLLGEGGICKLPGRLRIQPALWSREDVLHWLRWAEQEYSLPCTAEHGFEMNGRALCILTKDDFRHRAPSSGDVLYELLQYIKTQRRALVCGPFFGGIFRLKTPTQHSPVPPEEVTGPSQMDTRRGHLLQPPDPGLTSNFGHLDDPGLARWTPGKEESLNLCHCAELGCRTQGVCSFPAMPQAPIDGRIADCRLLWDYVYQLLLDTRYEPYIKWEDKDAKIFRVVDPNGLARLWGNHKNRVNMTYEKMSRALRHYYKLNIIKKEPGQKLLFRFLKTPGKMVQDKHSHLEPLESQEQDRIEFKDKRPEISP
# In short: as §1
# ETV3 = molecular target: T8, ETV3 (Homo sapiens, UniProt P41162-2 1-143)
# T8 sequence: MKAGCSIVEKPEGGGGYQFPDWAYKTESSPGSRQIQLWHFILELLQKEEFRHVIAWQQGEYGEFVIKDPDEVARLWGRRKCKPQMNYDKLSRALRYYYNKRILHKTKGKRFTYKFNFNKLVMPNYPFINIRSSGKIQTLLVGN
# In short: as §1
# ETV6 = ETV6 (Homo sapiens, UniProt P41212 1-452)
# In short: as §1
# ETV1, sequence (P50549 whole entry): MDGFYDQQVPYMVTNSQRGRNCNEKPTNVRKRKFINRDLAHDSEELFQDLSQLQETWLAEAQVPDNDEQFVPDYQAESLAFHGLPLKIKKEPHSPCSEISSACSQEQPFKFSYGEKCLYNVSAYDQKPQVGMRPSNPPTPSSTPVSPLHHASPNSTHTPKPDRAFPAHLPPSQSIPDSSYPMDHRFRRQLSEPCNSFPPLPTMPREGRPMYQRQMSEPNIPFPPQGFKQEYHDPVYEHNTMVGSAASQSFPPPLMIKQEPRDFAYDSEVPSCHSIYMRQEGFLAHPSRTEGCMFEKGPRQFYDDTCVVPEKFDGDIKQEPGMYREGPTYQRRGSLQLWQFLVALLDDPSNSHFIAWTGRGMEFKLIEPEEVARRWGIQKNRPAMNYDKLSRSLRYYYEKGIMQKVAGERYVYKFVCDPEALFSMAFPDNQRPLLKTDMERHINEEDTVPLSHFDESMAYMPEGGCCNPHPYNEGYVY
# ETV6, sequence (P41212 whole entry): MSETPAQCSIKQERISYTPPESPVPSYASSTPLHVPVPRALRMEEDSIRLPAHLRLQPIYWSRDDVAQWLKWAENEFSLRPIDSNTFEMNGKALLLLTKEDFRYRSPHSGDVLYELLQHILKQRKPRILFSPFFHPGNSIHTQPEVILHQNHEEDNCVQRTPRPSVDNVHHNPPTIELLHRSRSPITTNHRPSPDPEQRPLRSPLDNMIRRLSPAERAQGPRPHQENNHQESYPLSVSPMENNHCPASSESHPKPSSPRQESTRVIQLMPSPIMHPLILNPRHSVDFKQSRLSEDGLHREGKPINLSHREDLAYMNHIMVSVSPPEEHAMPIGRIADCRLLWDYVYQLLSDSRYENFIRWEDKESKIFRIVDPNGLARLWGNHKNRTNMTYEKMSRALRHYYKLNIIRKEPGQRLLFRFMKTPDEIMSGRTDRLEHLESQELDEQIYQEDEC
sequence,measurement,setting,value
CATGAC,binding signal,ETV2,"1.3 fold enrichment (6-mer frequency, TF over GST control)"
same,binding signal,ELF3,"1.15 fold enrichment (6-mer frequency, TF over GST control)"
same,binding signal,ETV1,"1.13 fold enrichment (6-mer frequency, TF over GST control)"
same,binding signal,ERF,"1.18 fold enrichment (6-mer frequency, TF over GST control)"
same,binding signal,ETV3L,"1.13 fold enrichment (6-mer frequency, TF over GST control)"
same,binding signal,ETS2,"1.2 fold enrichment (6-mer frequency, TF over GST control)"
same,binding signal,SPDEF,"1.2 fold enrichment (6-mer frequency, TF over GST control)"
same,binding signal,ETV7,"1.11 fold enrichment (6-mer frequency, TF over GST control)"
same,binding signal,ETV3,"1.13 fold enrichment (6-mer frequency, TF over GST control)"
same,binding signal,ETV6,"1.18 fold enrichment (6-mer frequency, TF over GST control)"
